Test results taken from PubChem BioAssay AID540353 (National Center for Advancing Translational Sciences (NCATS), 2011).
The list shows a part of the results. Records with an inconclusive call do not appear. The source made the active and inactive calls. Calls come from the whole dose curve; as a rule, active = well fitted inhibition curve with a large enough effect; inconclusive = small, poorly fitted or top-dose-only effect; inactive = no such curve, though single readings can be large or run the other way.

Test: qHTS for Inhibitos of Bacillus subtilis Sfp phosphopantetheinyl transferase (PPTase): Chemistry Optimization Followup in B. Subtilis HM489
Settings: B. subtilis HM489 (acpS-) growth, BacTiter-Glo, 5 h; series mostly up to 114 µM; activity change, negative = inhibition: at the top concentration
Text: Phosphopantetheinyl transfer is a process essential to cellular viability and maintenance. Cellular permeable and stable compounds acting as PPTase inhibitors are anticipated to be antimicrobial agents in organisms with complimenting genotypes. […] This experiment evaluated a series of test compounds for antimicrobial activity with B. subtilis HM489 (genotype: acpS- and sfp+), a strain that contains a targeted lesion in the acpS locus and thus requires a functional Sfp gene product for viability. [Mootz HD, 2001] This strain is expected to be sensitized to cell-permeable Sfp inhibitors. NIH Chemical Genomics Center [NCGC] NIH Molecular Libraries Probe Centers Network [MLPCN] MLPCN Grant: MH083266-01 Assay Submitter (PI): Michael Burkart, University of California, San Diego
Innoculum preparation. Bacillus subtilis HM489 is maintained on lysogeny broth (LB) solidified by the addition of 1.5% w/v agar. Single colonies were used to LB medium (2 mL) and shaken overnight at 30 masculineC. In the morning, this culture (100 uL) was used to seed a fresh LB medium (10 mL) and was shaken at 30 masculineC until the culture OD600 reached 0.5. This culture was diluted 1:100 in fresh LB medium to provide the inoculum below. Bacterial susceptibility. LB medium (2 uL) is dispensed into wells of a sterile white 1536-well plate. Test compounds (23 nL) prepared as serial dilutions in DMSO are added to the plate by pintool transfer. Innoculum (2 uL) is added; the plates are covered with a vented Kalypsys assay lid and incubated at 30 masculineC. After 5 hrs, Bac-Titer Glo (4 uL; Promega Corp, Madison, WI) is added to the plates. They are incubated 10 minutes at room temperature and then the luminescence detected in a ViewLux multimodal plate reader.

Compound	Potency	activity change, negative = inhibition
Cc1cc(C)nc(NC(=S)N2CCN(c3ccc(Cl)cc3C(F)(F)F)CC2)c1	10.5 µM (active)	
COc1ccnc(NC(=S)N2CCN(c3ncc(C(F)(F)F)cc3Cl)CC2)c1	11.8 µM (active)	
Cc1cc(C)nc(NC(=S)N2CCN(c3cccc(C(F)(F)F)c3)CC2)c1	33.2 µM (active)	
Cc1ccc(N2CCN(C(=S)Nc3cc(C)ccn3)CC2)cc1	33.2 µM (active)	
COc1cccc(NC(=S)N2CCN(c3ccc(Cl)cc3Cl)CC2)n1		-5.93% (inactive)
Cc1cc(C)nc(NC(=S)N2CCN(c3ccc4nonc4c3)CC2)c1		47.3% (inactive)
COc1cccc(NC(=S)N2CCN(c3ccccc3C(F)(F)F)CC2)n1	23.5 µM (active)	
Cc1cc(C)nc(NC(=S)N2CCN(c3ccc(Cl)cc3F)CC2)c1	23.5 µM (active)	
FC(F)(F)c1cccc(N2CCN(C(=S)Nc3ccncc3)CC2)c1	59.1 µM (active)	
